From PubChem BioAssay AID720706 (Broad Institute, 2013)
The whole screen tested about 350,000 compounds, of which about 5,500 (1.6%) were called active.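 Rule for the calls: active = significant combined selectivity score with lowered wild-type GFP, culture density cut under 30%, mutant RFP and density less affected; inactive = any of these conditions unmet.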 This excerpt belongs to a sample that is enriched for actives.

Assay: GFP drop in mixed WT/humanized-ribosome E. coli culture – GFP/RFP fluorescence, OD600, single point, bacterial rRNA inhibitor project, primary screen (AID 720706)
Conditions: E. coli WT GFP vs humanized-ribosome RFP mutants, 24 h; GFP signal change (wild-type ribosome): stronger effect = lower value, DMSO median 0, no signal -100; OD600 change: measured here: OD600 growth, DMSO median 0, no signal -100; RFP signal change: measured here: RFP humanized mutant strains, DMSO median 0, no signal -100, concentration not given here

Compound | GFP signal change (wild-type ribosome) | OD600 change | RFP signal change
CCn1c(O)c(N=NC(=O)c2cccc(S(=O)(=O)N3CCCCC3)c2)c2ccccc21 | -23.6% (active) | -16.1% | -4.79%
C[C@H](NC(=O)N(C)C[C@@H]1OCc2ccccc2-c2ccccc2C(=O)N([C@H](C)CO)C[C@@H]1C)c1ccccc1 | -0.824% (inactive) | 6% | -2.69%
COc1cccc(C(NC(C)=O)c2nc(-c3cnc4ccccc4c3)cs2)c1 (stereo not drawn) | 1.07% (inactive) | 7.87% | -4.72%
CCNc1ccc(C(=O)OCC(=O)N2c3ccccc3NC(=O)C2(C)C)cc1[N+](=O)[O-] | -25.9% (active) | -16.2% | -4.1%
COc1ccc(-c2nc(N)ncc2-c2ccc(Cl)cc2)c(O)c1 | -4.3% (inactive) | -9.82% | 0.567%
O=C(C[C@@H]1CC[C@H]2[C@@H](COC[C@@H](O)CN2C(=O)c2ccc3c(c2)OCO3)O1)NC1Cc2ccccc2C1 | 1.47% (inactive) | -6.88% | -0.618%
Cc1onc(-c2c(F)cccc2Cl)c1C(=O)Nc1cccc(S(=O)(=O)N2CCCCC2)c1 | -6.88% (inactive) | -20.2% | -1.93%
Cc1cc2ccccn2c1C(=O)c1cccc(F)c1 | -7.7% (inactive) | -19.4% | -0.345%
O=C(NCCCN1CCOCC1)c1ccc([N+](=O)[O-])cc1[N+](=O)[O-] | 7.34% (inactive) | 6.35% | -0.35%
C=CCNC(=S)N1CCc2[nH]c3ccccc3c2C1 | 1.71% (inactive) | -2.66% | 1.19%
O=C(Nc1ccc(C2CC2(Cl)Cl)cc1)c1cccc([N+](=O)[O-])c1 (stereo not drawn) | -27.9% (active) | -19.1% | -6.25%
Cc1nnc(SCc2ccc(C(=O)c3ccc(Cl)cc3)o2)n1-c1ccccc1 | -32.1% (active) | -22.7% | 3.57%
C[C@@H]1CCCCO[C@@H](CN(C)C(=O)Cc2ccccc2)[C@H](C)CN([C@H](C)CO)C(=O)c2cc(NC(=O)Cc3ccccc3)ccc2O1 | -4.58% (inactive) | -13.8% | -0.346%
O=C(C(=O)N1CCC(CNS(=O)(=O)Cc2ccccc2)CC1)c1cc2ccccc2o1 | -14% (active) | -14.9% | 2.73%
CN(C)c1nc(=Nc2cccc(Cl)c2)ss1 | -20.6% (active) | -16.1% | 6.27%
COc1ccccc1CNC(=O)C[C@@H]1CC[C@@H]2[C@@H](COc3ccc(NC(=O)Nc4ccc(F)c(F)c4)cc3C(=O)N2C)O1 | -9.44% (inactive) | -10.3% | -1.71%
O=S(=O)(c1ccccc1)N1CCc2ccccc21 | 3.46% (inactive) | 1.07% | 1.3%
O=C(Nc1cccc(F)c1)N1CC(=O)N2[C@H](CO)[C@H](c3ccc(C#CC4CC4)cc3)[C@@H]2C1 | 4.76% (inactive) | 3% | 11.4%
CN(CCOc1ccc(CC2SC(=O)NC2=O)cc1)c1ccccn1 (stereo not drawn) | -18.5% (active) | -19.1% | 5.83%
COc1ccc(NC(=O)N(C)C[C@H]2Oc3ccc(NC(=O)Nc4ccc5c(c4)OCO5)cc3C(=O)N([C@H](C)CO)C[C@H]2C)cc1 | 0.515% (inactive) | 4.81% | 0.195%
O=C(Nc1ccc(F)cc1)N1CCCC(c2nc3c(nnn3Cc3ccccc3Cl)c(=O)[nH]2)C1 (stereo not drawn) | 5.54% (inactive) | 16.4% | 5.16%

Compound | GFP signal change (wild-type ribosome) | OD600 change | RFP signal change
CCc1c(C)c2ccc(OC3CCCCC3=O)cc2oc1=O (stereo not drawn) | 1.77% (inactive) | -3.25% | 1.07%
O=C(COc1ccc(Cl)cc1Cl)N/N=C/c1ccccn1 | -7.74% (inactive) | -28.8% | 0.0022%
O=C(NCCS(=O)(=O)N1CCN(c2ccccc2F)CC1)c1ccc(Br)o1 | -32% (active) | -25.8% | -5.03%
CC(C)=C1SC(N2CCN(c3ccc(C)c(Cl)c3)CC2)=NC1=O | -1.49% (inactive) | -2.03% | -2.71%
COc1ccccc1N1CCN(Cc2cc(OC)c3c(c2)OCO3)CC1 | -2.5% (inactive) | -4.28% | -3.78%
COc1ccc(NS(=O)(=O)c2ccc(Oc3c(C#N)cccc3C#N)cc2)cc1 | -33% (active) | -6.7% | -3.93%
COc1ccc(-n2cc(CNC3CCOCC3)c(-c3cccc(F)c3)n2)cc1 | -30.4% (active) | -24.4% | -1.67%
CC(=O)N1[C@@H]2c3ccc(-c4ccccc4)c(=O)n3C[C@@H]2[C@@H](CO)[C@@H]1C(=O)NCc1ccccc1F | 1.92% (inactive) | 0.235% | 0.825%
COc1ccc(CN(C)C[C@@H]2OCCCC[C@H](C)Oc3ccc(NS(=O)(=O)c4cccs4)cc3C(=O)N([C@H](C)CO)C[C@@H]2C)cc1 | 1.91% (inactive) | -7.75% | 1.8%
C[C@@H]1CCCCO[C@H](CN(C)C(=O)NC2CCCCC2)[C@H](C)CN([C@@H](C)CO)C(=O)c2cc(NC(=O)C3CCCCC3)ccc2O1 | -5.13% (inactive) | -0.493% | -3.14%
C=CCc1c(C)nc2cc(-c3ccccc3)[nH]n2c1=O | -6.23% (inactive) | -4.26% | -2.25%
COCC(=O)Nc1ccc2c(c1)C(=O)N(C)[C@H]1CC[C@@H](CC(=O)NCc3cccc(F)c3)O[C@H]1CO2 | 3.46% (inactive) | 6.34% | 1.53%
COc1cccc(S(=O)(=O)N2C[C@H](O)COC[C@H]3O[C@@H](CC(=O)N4CCN(c5ccccc5)CC4)CC[C@@H]32)c1 | -6.4% (inactive) | -3.12% | 2.98%
COc1ccc(CNC(=O)CN(Cc2ccccc2Cl)C(=O)c2csnn2)cc1 | 6.12% (inactive) | 13.2% | 1.92%
COc1cccc(-c2noc(C3CCCN(C(=O)c4ccc(F)cc4)C3)n2)c1 (stereo not drawn) | -16% (inactive) | -14.3% | 1.71%
COc1cccc(CNC(=O)C2CCCN(c3ncnc4c3nc3n4CCCCC3)C2)c1 (stereo not drawn) | -0.749% (inactive) | 3.87% | -0.866%
O=C(CCc1ccc(O)cc1)NN=Cc1cc(Br)ccc1O | -37.7% (inactive) | -33.3% | -8.11%
O=S(=O)(c1ccccc1)N1CC[C@@H]2[C@H]1c1cc(C#Cc3cccc(F)c3)ccc1N[C@@H]2CO | -1.75% (inactive) | 20.2% | -0.35%
N#C[C@@H]1[C@H](c2ccc(-c3cccnc3)cc2)[C@H](CO)N1C(=O)C1CC1 | 1.69% (inactive) | -1.23% | 1.92%
CN1CCCCN2[C@H](CO)[C@H](c3ccc(-c4ccc(F)cc4)cc3)[C@@H]2C1 | 3.95% (inactive) | 2.06% | -2.51%
